# Results filed as inconclusive are left out. The source made the active and inactive calls. Calls come from the whole dose curve; as a rule, active = well fitted curve in the direction sought with a large enough effect; inconclusive = small, poorly fitted or top-dose-only effect, or another doubt; inactive = no such curve, though single readings can be large; an effect the other way counts as inactive or inconclusive.
# Columns and labels:
# [1] = Quantitative High-Throughput drug screen in 47 multiple myeloma cell lines against the NCATS MIPE library collection: H1112_PLB cell viability assay (AID 1918967; note: nearly all actives have a fitted effect of over 30% in size; note: potency is the fitted concentration of half-maximal effect)
# How it was run: (§1)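 We plated 500 myeloma cells per well, pinned in MIPE 4.0 compounds, and incubated for 48 hours at 37C. ATP was then quantified with CellTiter-Glo, with DMSO and media-only wells defining 100% and 0%.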
# [2] = Quantitative High-Throughput drug screen in 47 multiple myeloma cell lines against the NCATS MIPE library collection: Karpas25_ECACC cell viability assay (AID 1918968; note: nearly all actives have a fitted effect of over 35% in size; note: potency is the fitted concentration of half-maximal effect)
# How it was run: as §1
# [3] = Quantitative High-Throughput drug screen in 47 multiple myeloma cell lines against the NCATS MIPE library collection: KMS27_JCRB cell viability assay (AID 1918970); note: nearly all actives have a fitted effect of over 30% in size; note: potency is the fitted concentration of half-maximal effect
# How it was run: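 ATP-based viability (CellTiter-Glo luminescence) is measured in cells treated 48 h with approved and investigational drugs at 37 °C. Controls are DMSO-only wells for full viability and media-only wells for none.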
# [4] = Quantitative High-Throughput drug screen in 47 multiple myeloma cell lines against the NCATS MIPE library collection: KMS12BM_JCRB cell viability assay (AID 1918971); note: nearly all actives have a fitted effect of over 35% in size; note: potency is the fitted concentration of half-maximal effect
# How it was run: (§2)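 Relative luminescence from CellTiter-Glo served as the viability signal, referenced to DMSO-treated (100%) and cell-free medium (0%) controls. Treatment lasted 48 hours at 37C with 500 cells per well.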
# [5] = Quantitative High-Throughput drug screen in 47 multiple myeloma cell lines against the NCATS MIPE library collection: KMS12PE_JCRB cell viability assay (AID 1918972); note: nearly all actives have a fitted effect of over 30% in size; note: potency is the fitted concentration of half-maximal effect
# How it was run: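 CellTiter-Glo luminescence (ATP) after 48 h compound exposure, 37C/5% CO2; 500 cells/well; MIPE 4.0 approved/investigational drugs pinned in; DMSO = 100%, media only = 0% viability.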
# [6] = Quantitative High-Throughput drug screen in 47 multiple myeloma cell lines against the NCATS MIPE library collection: KMS26_JCRB cell viability assay (AID 1918975); note: nearly all actives have a fitted effect of over 45% in size; note: potency is the fitted concentration of half-maximal effect
# How it was run: as §2
# [7] = Quantitative High-Throughput drug screen in 47 multiple myeloma cell lines against the NCATS MIPE library collection: MMM1_PLB cell viability assay (AID 1918976); note: potency is the fitted concentration of half-maximal effect; nearly all actives have a fitted effect of over 35% in size
# How it was run: (§3)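 500 cells/well; MIPE 4.0 drugs pin-transferred; 48 h, 37C, 5% CO2. CellTiter-Glo, 5 min RT, luminescence. Controls: DMSO 100%, media 0%.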
# [8] = Quantitative High-Throughput drug screen in 47 multiple myeloma cell lines against the NCATS MIPE library collection: NCIH929_DSMZ cell viability assay (AID 1918978); note: nearly all actives have a fitted effect of over 35% in size; note: potency is the fitted concentration of half-maximal effect
# How it was run: as §3
# [9] = Quantitative High-Throughput drug screen in 47 multiple myeloma cell lines against the NCATS MIPE library collection: MM1S_ATCC cell viability assay (AID 1918980); note: potency is the fitted concentration of half-maximal effect; nearly all actives have a fitted effect of over 45% in size
# How it was run: as §3
# [10] = Quantitative High-Throughput drug screen in 47 multiple myeloma cell lines against the NCATS MIPE library collection: KMS28PE_JCRB cell viability assay (AID 1918983); note: nearly all actives have a fitted effect of over 35% in size; note: potency is the fitted concentration of half-maximal effect
# How it was run: as §3
# [11] = Quantitative High-Throughput drug screen in 47 multiple myeloma cell lines against the NCATS MIPE library collection: L363_DSMZ cell viability assay (AID 1918984); note: nearly all actives have a fitted effect of over 40% in size; note: potency is the fitted concentration of half-maximal effect
# How it was run: as §3
# [12] = Quantitative High-Throughput drug screen in 47 multiple myeloma cell lines against the NCATS MIPE library collection: OCIMY7_PLB cell viability assay (AID 1918987); conditions: OCI-MY7 myeloma viability, CellTiter-Glo ATP, 48 h; viability (% of DMSO): at 45.8 µM (top of the series); note: potency is the fitted concentration of half-maximal effect; nearly all actives have a fitted effect of over 65% in size
# How it was run: as §3
# [13] = Quantitative High-Throughput drug screen in 47 multiple myeloma cell lines against the NCATS MIPE library collection: MM1R_ATCC cell viability assay (AID 1918981); note: nearly all actives have a fitted effect of over 35% in size; note: potency is the fitted concentration of half-maximal effect
# How it was run: as §3
# [14] = Quantitative High-Throughput drug screen in 47 multiple myeloma cell lines against the NCATS MIPE library collection: LP1_DSMZ cell viability assay (AID 1918982); note: nearly all actives have a fitted effect of over 35% in size; note: potency is the fitted concentration of half-maximal effect
# How it was run: as §3
# [15] = Quantitative High-Throughput drug screen in 47 multiple myeloma cell lines against the NCATS MIPE library collection: KMS34_JCRB cell viability assay (AID 1918985); note: potency is the fitted concentration of half-maximal effect; nearly all actives have a fitted effect of over 40% in size
# How it was run: as §3
# [16] = Quantitative High-Throughput drug screen in 47 multiple myeloma cell lines against the NCATS MIPE library collection: KMS21BM_JCRB cell viability assay (AID 1918974); conditions: ATP luminescence, 48 h; viability: at 45.8 µM (top of the series) unless noted; note: potency is the fitted concentration of half-maximal effect
# How it was run: as §1
# [17] = Quantitative High-Throughput drug screen in 47 multiple myeloma cell lines against the NCATS MIPE library collection: OCIMY5_PLB cell viability assay (AID 1918988); note: potency is the fitted concentration of half-maximal effect; nearly all actives have a fitted effect of over 65% in size
# How it was run: as §3
# [18] = Quantitative High-Throughput drug screen in 47 multiple myeloma cell lines against the NCATS MIPE library collection: MOLP8_DSMZ cell viability assay (AID 1918977); note: nearly all actives have a fitted effect of over 45% in size; note: potency is the fitted concentration of half-maximal effect
# How it was run: as §3
# [19] = Quantitative High-Throughput drug screen in 47 multiple myeloma cell lines against the NCATS MIPE library collection: KMS20_JCRB cell viability assay (AID 1918973); note: potency is the fitted concentration of half-maximal effect; nearly all actives have a fitted effect of over 45% in size
# How it was run: as §1
# [20] = Quantitative High-Throughput drug screen in 47 multiple myeloma cell lines against the NCATS MIPE library collection: OCIMY1_PLB cell viability assay (AID 1918979); note: nearly all actives have a fitted effect of over 35% in size
# How it was run: as §3
Structure (SMILES),Potency [1],Potency [2],Potency [3],Potency [4],Potency [5],Potency [6],Potency [7],Potency [8],Potency [9],Potency [10],Potency [11],Potency [12],Potency [13],Potency [14],Potency [15],Potency [16],Potency [17],Potency [18],Potency [19],Potency [20]
O=C1NC(=O)C(=Cc2ccc3nccnc3c2)S1,6.45 µM (active),5.75 µM (active),2.29 µM (active),8.12 µM (active),1.15 µM (active),12.9 µM (active),8.12 µM (active),3.63 µM (active),6.45 µM (active),10.2 µM (active),0.115 µM (active),2.29 µM (active),–,–,–,–,–,–,–,–
Cc1cnc(C(=O)O)c[n+]1[O-],inactive,inactive,inactive,inactive,inactive,–,3.32 µM (active),inactive,–,23.5 µM (active),inactive,–,inactive,inactive,4.18 µM (active),–,–,–,–,–
O=C(NCc1ccncc1)C12C[C@H]3C[C@@H](C1)CC(c1ccc(Cl)cc1)(C3)C2,13.2 µM (active),20.9 µM (active),8.33 µM (active),20.9 µM (active),26.4 µM (active),–,14.8 µM (active),inactive,13.2 µM (active),23.5 µM (active),5.26 µM (active),18.7 µM (active),18.7 µM (active),–,–,13.2 µM (active),18.7 µM (active),–,–,–
Cn1cc(C=C2C(=O)Nc3cccnc32)c2ccccc21,inactive,inactive,inactive,inactive,–,inactive,–,–,–,inactive,–,–,–,–,–,–,–,inactive,–,–
Cc1[nH]c(C=C2C(=O)Nc3ccc(S(=O)(=O)Cc4c(Cl)cccc4Cl)cc32)c(C)c1C(=O)N1CCC[C@H]1CN1CCCC1,14.8 µM (active),2.96 µM (active),2.64 µM (active),23.5 µM (active),2.64 µM (active),23.5 µM (active),23.5 µM (active),8.33 µM (active),–,20.9 µM (active),2.35 µM (active),10.5 µM (active),–,23.5 µM (active),20.9 µM (active),4.69 µM (active),14.8 µM (active),16.6 µM (active),–,–
C=C1C(=O)OC2C=C(C)CCC=C(C)CCC12 (stereo not given),20.9 µM (active),20.9 µM (active),20.9 µM (active),20.9 µM (active),20.9 µM (active),–,11.8 µM (active),20.9 µM (active),23.5 µM (active),23.5 µM (active),29.6 µM (active),4.69 µM (active),–,–,14.8 µM (active),26.4 µM (active),–,16.6 µM (active),–,–
Cc1ccc(C(=O)Nc2cccc(C(F)(F)F)c2)cc1Nc1nc(-c2cccnc2)nc2c1cnn2C,14.8 µM (active),13.2 µM (active),inactive,13.2 µM (active),inactive,13.2 µM (active),16.6 µM (active),14.8 µM (active),18.7 µM (active),26.4 µM (active),–,–,–,16.6 µM (active),16.6 µM (active),inactive,10.5 µM (active),–,8.33 µM (active),–
Cc1ccn(-c2ccc(-c3ncco3)cc2)c(=O)c1-c1ccc2nc(N)ncc2c1,inactive,9.35 µM (active),inactive,13.2 µM (active),5.26 µM (active),–,–,inactive,–,inactive,–,0.935 µM (active),–,inactive,–,–,–,–,–,inactive
c1ccc2c(Cc3c[nH]c4ccccc34)c[nH]c2c1,1.05 µM (active),1.05 µM (active),7.43 µM (active),20.9 µM (active),5.9 µM (active),4.69 µM (active),16.6 µM (active),1.05 µM (active),1.32 µM (active),26.4 µM (active),–,1.05 µM (active),2.35 µM (active),–,–,–,0.743 µM (active),18.7 µM (active),–,–
COCCOc1nc(-c2ccc(Cl)c(Cl)c2)n(-c2ccc(NC(=O)CCl)cc2)n1,14.8 µM (active),5.26 µM (active),16.6 µM (active),16.6 µM (active),14.8 µM (active),–,16.6 µM (active),13.2 µM (active),–,–,8.33 µM (active),16.6 µM (active),14.8 µM (active),–,18.7 µM (active),16.6 µM (active),20.9 µM (active),–,–,–
Nc1ncnc2c1nc(Cl)n2[C@@H]1O[C@H](CO)[C@@H](O)[C@@H]1O,18.7 µM (active),7.43 µM (active),20.9 µM (active),23.5 µM (active),14.8 µM (active),20.9 µM (active),18.7 µM (active),8.33 µM (active),4.18 µM (active),18.7 µM (active),20.9 µM (active),10.5 µM (active),0.935 µM (active),20.9 µM (active),11.8 µM (active),–,0.418 µM (active),7.43 µM (active),–,–
CO[C@H]1C[C@@H]2CC[C@@H](C)[C@@](O)(O2)C(=O)C(=O)N2CCCC[C@@H]2C(=O)O[C@H]([C@H](C)C[C@@H]2CC[C@H](OCCO)[C@H](OC)C2)CC(=O)[C@H](C)C=C(C)[C@@H](O)[C@@H](OC)C(=O)[C@H](C)C[C@H](C)C=CC=CC=C1C,inactive,1.05 µM (active),4.18 µM (active),4.18 µM (active),–,–,–,–,–,–,–,–,–,inactive,–,7.43 µM (active),–,–,–,–
